# Source: PubChem
# Compounds with a hit are over-represented: about 7.5% of the library has one in this group of screens.
# B2AR arrestin: qHTS assay of beta-arrestin-biased ligands of beta2-adrenergic receptor | beta-arrestin recruitment to beta2AR, cell-based reporter | 330,000 compounds, 0.02% hits | AID 492947, 2010 | Potency, µM (top dose mostly 46.1 µM), for the others: top-dose activation, usual class: activators | Beta-2 adrenergic receptor (Homo sapiens), P07550;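 also: potency is read from the fitted curve at half-maximal effect; 0% = DMSO controls and full agonism = EC100 isoproterenol or metaproterenol; nearly all actives have a fitted effect of over 65% in size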
# Target sequence (P07550 whole entry, looked up): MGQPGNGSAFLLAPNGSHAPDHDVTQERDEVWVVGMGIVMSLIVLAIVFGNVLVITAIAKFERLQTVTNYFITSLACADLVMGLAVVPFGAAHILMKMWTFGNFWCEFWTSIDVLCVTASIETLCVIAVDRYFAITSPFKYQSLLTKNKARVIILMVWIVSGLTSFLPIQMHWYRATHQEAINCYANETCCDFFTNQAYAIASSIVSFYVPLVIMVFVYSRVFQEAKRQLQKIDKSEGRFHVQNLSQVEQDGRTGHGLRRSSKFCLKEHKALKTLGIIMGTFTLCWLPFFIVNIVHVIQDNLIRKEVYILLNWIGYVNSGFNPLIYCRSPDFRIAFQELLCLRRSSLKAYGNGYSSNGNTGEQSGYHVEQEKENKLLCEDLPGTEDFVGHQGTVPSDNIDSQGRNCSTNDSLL
# VP16 counter: VP16 counterscreen qHTS for inhibitors of ROR gamma transcriptional activity; Potency, µM (top dose mostly 53.6 µM), inactives show at the highest dose activity, negative = inhibition, most hits filed as inhibitors; 310,000 compounds, 3.5% hits; Drosophila S2 Gal4-VP16 UAS-luciferase, luminescence, 20 h;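 also: Gal4-VP16 expression switched on by copper sulfate through the metallothionein promoter; potency is read from the fitted curve at half-maximal effect; nearly all actives have a fitted effect of over 50% in size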
# ELG1 repair inh: qHTS screen for small molecules that inhibit ELG1-dependent DNA repair in human embryonic kidney (HEK293T) cells expressing luciferase-tagged ELG1; HEK293T ELG1-luciferase reporter, luminescence, 16 h; DNA damage induced by 5-fluorouridine; Potency, µM (doses to about 46.1 µM), for inactives: at the highest dose activity change, negative = inhibition, actives largely listed as inhibitors; 330,000 compounds, 2.3% hits; AID 504467, 2011; also: potency is read from the fitted curve at half-maximal effect; nearly all actives have a fitted effect of over 55% in size
#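 Reporter activity after DNA damage by 5-fluorouridine is monitored. Compound-treated cells incubate 16 hr at 37 °C, then ONE-Glo is added for 30 min before luminescence reading.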
# TSHR antag: Antagonists of the Thyroid Stimulating Hormone Receptor: HTS campaign; Thyrotropin receptor (Homo sapiens), P16473; TSHR-expressing cells, TSH-stimulated cAMP HTRF, 2 h; active compounds read low; activity change, negative = inhibition, % at 11.5 µM; 330,000 compounds, 0.2% hits; AID 504810, 2011;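 active = activity change below a set negative limit, meaning inhibition stronger than a set level, cut at about -70% in these data; inconclusive = activity change between two set negative limits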
#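 Antagonism was scored as loss of TSH-driven cAMP in TSHR cells, stimulated with 4nM TSH (EC80) for 2 hours at 37 deg C and detected by homogeneous HTRF competition immunoassay.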
# RORgamma inh: qHTS for inhibitors of ROR gamma transcriptional activity; Drosophila S2 Gal4-RORgamma UAS-luciferase reporter, 20 h; Potency, µM (doses to about 53.6 µM), for the others: at the top dose activity change, negative = inhibition, actives largely listed as inhibitors; 310,000 compounds, 5.4% hits; also: potency is read from the fitted curve at half-maximal effect; nearly all actives have a fitted effect of over 60% in size
#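 A Gal4/UAS one-hybrid system in insect cells: metallothionein-promoter Gal4–ROR gamma fusion plus Photinus luciferase reporter. Copper sulfate 700 uM final, 20 hr ambient incubation, luminescent detection after 10 min with reagent.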
# * hit, by the source's call; ? = inconclusive; · = no result given; [ ] = remark or other dose. Unless noted, calls follow the shape of the dose curve; as a rule, active = well fitted curve in the direction sought with a large enough effect; inconclusive = small, poorly fitted or top-dose-only effect, or another doubt; inactive = no such curve, though single readings can be large; an effect the other way counts as inactive or inconclusive. Unless noted, % is scaled to controls: 0 for no effect and ±100 for the full control effect.
SMILES,B2AR arrestin,VP16 counter,ELG1 repair inh,TSHR antag,RORgamma inh
Cc1ccc(-c2c(C(=O)N/N=C/c3ccco3)nnn2-c2nonc2N)cc1,-1%,?,-1%,9,6.3µM*
Cc1ccccc1C(=O)Nc1nnc(S(=O)(=O)N2CCCCC2)s1,0%,-3%,9%,-11,27%
COc1cccc(C(=O)NC2CCCc3c2cnn3-c2ccc(C)c(C)c2)c1OC (stereo not given),0%,-24%,-14%,-13,44%
Cc1ccc(C)c(OCCCC(=O)O)c1,0%,0%,21%,9,-4%
Cc1ccc(/C=N/NC(=O)c2nnn(-c3nonc3N)c2CSc2ccccc2)cc1,0%,-1%,-4%,-5,-18%
Cc1cc(/C=C(/C#N)c2nc3ccccc3[nH]2)c(C)n1-c1cccc([N+](=O)[O-])c1,1%,-16%,15µM*,3,-33%
COc1ccc(S(=O)(=O)Nc2cc(OC)cc3cccnc23)cc1,·,?,·,·,2.5µM*
CC(C)(C)c1ccc(CSc2nc(N)cc(=O)[nH]2)cc1,0%,7.9µM*,?,-11,-45%
CCOC(=O)N1CCN(C(=O)C(C)N(c2ccc(Oc3ccccc3)cc2)S(C)(=O)=O)CC1 (stereo not given),1%,·,6.5µM*,-5,-9%[0.365 µM]
Cc1ccc(SCCNC(=S)Nc2cc(C)cc(C)c2)cc1,0%,7.9µM*,-8%,-21,5µM*
C#C[C@]1(O)CC[C@H]2[C@H]3CCc4cc(O)ccc4[C@@H]3CC[C@@]21C,·,3%,·,·,-1%
S=c1[nH]nc(COc2ccccc2)n1/N=C/c1ccc(Br)s1,0%,?,-4%,-7,2.5µM*
O=S(=O)(Nc1ccc(O)c2ccccc12)c1cccs1,0%,-26%,9.2µM*,10,?
S=C(NCc1ccco1)Nc1ccc(Cl)cc1Cl,0%,?,?,-3,11µM*
COc1ccc(-c2n[nH]c(=S)n2/N=C/C=C/c2ccccc2OC)cc1,0%,?,-16%,-7,7.1µM*
Cc1ccc2nc(SCC(=O)c3ccc(O)cc3O)[nH]c2c1,-1%,3.2µM*,?,40,-94%
COC(=O)NC(/C(C(=O)OC)=C(\C)NCc1ccccc1)c1cccc(F)c1 (stereo not given),·,-1%[10 µM],·,·,-10%[10 µM]
COc1ccccc1Nc1cc(C(=O)N2CCc3ccccc3C2)c2ccccc2n1,0%,-8%,?,-13,15%
Cc1cccc(-n2nnc(C(=O)Nc3ccc(F)cc3)c2N)c1,2%,-2%,?,2,?
O=C(NC(=S)Nc1ccccc1N1CCN(C(=O)c2ccccc2)CC1)c1ccccc1F,0%,?,-29%,-27,13µM*
Cc1ccc(NC2=CC(=O)C(=O)c3ccccc32)cc1,-1%,?,?,-6,?
CCCc1c(C(=O)NNc2ccc(C)cc2)cnn1-c1ccccc1,-1%,0%,7.3µM*,2,29%
Cc1nc(NC(=S)Nc2ccccc2)sc1C,?,5µM*,?,6,0.89µM*
COc1ccc(-c2nnc(SCC(=O)NC(=O)NCc3ccco3)o2)cc1,0%,?,5%,-7,7.9µM*
CN1CCN(c2ncc3nc(CCc4ccccc4)c(=O)n(C4CC4)c3n2)CC1,·,1%,·,·,?
SMILES,B2AR arrestin,VP16 counter,ELG1 repair inh,TSHR antag,RORgamma inh
COc1cc2nc(CN3CCC(C(O)(c4ccccc4)c4ccccc4)CC3)[nH]c(=O)c2cc1OC,0%,-3%,?,-5,-4%
Cn1c(CSCc2ccccc2)n[nH]c1=S,0%,?,0%,7,11µM*
COc1cccc(-n2nc(-c3ccnn3-c3ccc(C)cc3)c(=O)n(C)c2=O)c1,0%,-8%,21µM*,4,-27%
CCCCN(CC)S(=O)(=O)c1ccc(C(=O)N(CCCN(C)C)c2nc3cc(C)cc(C)c3s2)cc1,0%,?,-13%,-3,11µM*
CCOc1ccc(NC(=S)/C(=C(\[O-])c2ccc(C)c([N+](=O)[O-])c2)[n+]2ccccc2)cc1,0%,2%,10%,-4,-17%
COC(=O)c1ccc(/C=C/C(=O)OCC(=O)NCc2cccs2)cc1,0%,·,?,3,·
O=[N+]([O-])c1cccc(S(=O)(=O)Nc2nc3ccccc3nc2Nc2cccc(S(=O)(=O)N3CCCCC3)c2)c1,14%,11µM*,2.1µM*,?,?
CS(=O)(=O)c1ccc(N2CCN(S(=O)(=O)c3cccs3)CC2)c([N+](=O)[O-])c1,0%,·,?,3,·
CCc1ccccc1NC(=S)NCc1ccc2c(c1)OCO2,0%,11µM*,?,6,6.3µM*
O=C(CN1CCOCC1)Nc1ccc(OC(F)(F)F)cc1,-1%,-1%,22%,9,9%
Cc1cc(C(=O)NC2Cc3ccccc3C2)c(C)o1,0%,-2%,?,4,8%
C=CCn1c(CCCNC(=O)C(C)(C)C)nc2ccccc21,0%,6%,1%,9,-19%
Cc1cc(NC(=S)Nc2cccnc2)ccc1Br,-1%,?,12%,29,13µM*
Cc1cc(Oc2ccc(Cl)cc2)nc(-c2ccccn2)n1,0%,5.6µM*,?,-6,0.63µM*
Cc1ccc(/C=N/Nc2cn[nH]c(=O)n2)o1,0%,-8%,15%,-5,?
CCOC(=O)c1ccc(-n2[nH]c(-c3ccccc3)cc2=O)cc1,0%,5.6µM*,?,-37,?
CC1Oc2ccccc2C=C1/C=N/NC(=O)c1ccccc1 (stereo not given),-1%,?,?,-5,-15%
COc1ccc(NC(=O)N2CC[C@@]3(CCCN(S(C)(=O)=O)C3)C2)cc1,·,-10%,·,·,-13%
COc1ccc(-n2c(=S)[nH]c3ncccc3c2=O)cc1,0%,-2%,?,1,?
CCCn1c(N)c(C(=O)CSc2nnc(-c3ccco3)n2Cc2ccccc2)c(=O)[nH]c1=O,0%,-3%,15µM*,-4,-36%
Cc1nnc(SCC(=O)NC2CCCC2)n1C(C)C,0%,3%,17%,-10,-8%
